Compound activity (PubChem)
KB-V1 cytotox: qHTS assay for MDR1-selective chemotherapeutics: Primary screen using the drug-selected MDR subline cells KB-V1 | Potency, µM (top dose mostly 46.1 µM), usual class: cytotoxic | actives 3.4% (n = 400,000) | AID 1347076, 2019 | KB-V1 MDR cells viability, CellTiter-Glo, 72 h; further: on the % scale 0 is the no-effect control and ±100 the full control effect; nearly all actives have a fitted effect of over 60% in size
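In this primary screen, KB-V1 cells overexpressing P-gp are incubated with library compounds (lowest to highest concentration) for 72 h at 37 degrees C before a luminescent ATP viability read.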
RGS4 inh: Inhibitors of Regulator of G Protein Signaling (RGS) 4: qHTS | actives 0.039% (n = 390,000) | Transcreener GDP fluorescence polarization, RGS4-accelerated GTP hydrolysis | Regulator of G-protein signaling 4 (Homo sapiens), P49798 | Potency, µM (top dose mostly 114 µM), inactives show top-dose activity change, negative = inhibition, most hits filed as inhibitors | AID 504845, 2011; further: on the % scale 0 is the no-effect control and ±100 the full control effect; nearly all actives have a fitted effect of over 75% in size
Target sequence (P49798 whole entry, looked up): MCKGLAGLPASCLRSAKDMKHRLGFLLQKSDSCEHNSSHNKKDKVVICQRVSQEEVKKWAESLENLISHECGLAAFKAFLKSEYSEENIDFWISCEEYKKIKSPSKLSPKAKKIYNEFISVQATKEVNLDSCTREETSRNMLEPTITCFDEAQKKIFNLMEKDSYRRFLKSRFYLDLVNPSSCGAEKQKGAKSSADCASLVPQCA
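MLSMR compounds (23 nl, pin-transferred) preincubated 10 min at room temperature with a 500nM (2x) first reagent, then RGS4 at 900nM (2x) plus Transcreener GDP mix added; fluorescence polarization (620/688 nm) read before and after 90 min at 30 °C.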
SW480 rerep: A quantitative high throughput screen for small molecules that induce DNA re-replication in SW480 colon adenocarcinoma cells; SW480 DNA re-replication, Hoechst DNA content imaging, 48 h; Potency, µM (series often up to 46.1 µM), without a hit: at the top dose re-replication activation, actives largely listed as activators; actives 1.8% (n = 340,000); further: % of control where 0% means no effect; nearly all actives have a fitted effect of over 55% in size
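SW480 cells exposed to compounds for 48 hr at 37 C, 5% CO2, then Hoechst-stained 40 min. Nuclear DNA content imaged by fluorescence scanning (405 nm excitation, 500-530 nm emission); re-replication scored as increased high-intensity nuclei.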
KB-3-1 cytotox: qHTS assay for MDR1-selective chemotherapeutics: Primary screen using the parental adenocarcinoma cell KB-3-1 | actives 1.4% (n = 400,000) | KB-3-1 viability, CellTiter-Glo ATP luminescence, 72 h | AID 1347075, 2019 | Potency, µM (top dose mostly 46.1 µM), actives largely listed as cytotoxic; further: on the % scale 0 is the no-effect control and ±100 the full control effect; nearly all actives have a fitted effect of over 60% in size
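Cytotoxicity measured as CellTiter-Glo luminescence after 72 h at 37 C. Compound titrations were pinned onto drug-naive KB-3-1 parental adenocarcinoma cells grown in DMEM with 10% FBS, and normalized data fitted to concentration-response curves.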
PTAP TSG101 blk: qHTS Assay for Iinhibitors of HIV-1 Budding by Blocking the Interaction of PTAP/TSG101 | Tumor susceptibility gene 101 protein (Homo sapiens), Q99816 | Fluorescence polarization, FITC-PTAP peptide / Tsg101 binding | Potency, µM (doses to about 115 µM), for the others: top-dose activity change, negative = inhibition, most hits filed as inhibitors | 340,000 tested, under 10 active; active means well fitted inhibition curve with a large enough effect in the main read-out, with a control signal flat, not every such curve was filed as active; inconclusive means small, poorly fitted or top-dose-only effect, or effect the other way, or a change in a side signal; inactive means no such curve, though single readings can be large or run the other way; further: % of control where 0% means no effect
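Compounds were pin-transferred onto Tsg101 binding domain (10 uM final) in HEPES pH 7.5 buffer, then FITC-PTAP peptide was added at 50 nM final. After 20 min at RT, polarization reported peptide displacement across a qHTS concentration series.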
MCF10A rerep: A quantitative high throughput screen for small molecules that induce DNA re-replication in MCF 10a normal breast cells | MCF 10A DNA re-replication, Hoechst nuclear intensity, 48 h | Potency, µM (top dose mostly 46.1 µM), for inactives: at the highest dose activity, positive = re-replication, most hits filed as activators | actives 2.9% (n = 350,000); further: % of control where 0% means no effect; nearly all actives have a fitted effect of over 50% in size
The depositor's hits bear a star; [ ] = another dose, or the depositor's remark. Shown are actives, neighbours in structure and some others; about 6.6% of the full set was active somewhere. Unless noted, the call rests on the fitted dose curve; in most records, active means well fitted curve in the direction sought with a large enough effect; inconclusive means small, poorly fitted or top-dose-only effect, or another doubt; inactive means no such curve, though single readings can be large; an effect the other way counts as inactive or inconclusive. Potency means the concentration at half of the fitted maximal effect.

What do the screens show for `CCc1ccc(N2C(=O)NC(=O)/C(=C\c3cccn3CCOc3ccc(C(C)C)cc3)C2=O)cc1`?
KB-V1 cytotox: inconclusive; RGS4 inh: -18%; SW480 rerep: inconclusive; KB-3-1 cytotox: inconclusive; PTAP TSG101 blk: -1%; MCF10A rerep: 7.3µM*

What do the screens show for `c1ccc2c(CCN3CCCCC3)c[nH]c2c1`?
KB-V1 cytotox: inactive; KB-3-1 cytotox: inactive

How did CC12CC[C@H]3[C@@H](CCC4(O)C[C@H](O)CCC34/C=N/NC(=O)c3ccccc3[N+](=O)[O-])C1(O)CCC2C1=CC(=O)OC1 (some centres not stated) do in these assays?
KB-V1 cytotox: inconclusive; RGS4 inh: 2%; SW480 rerep: 7%; KB-3-1 cytotox: 9.2µM*; PTAP TSG101 blk: 0%; MCF10A rerep: 16µM*

How did Cc1ccccc1Cn1cccc(C(=O)Nc2cc(Cl)ccc2C#N)c1=O do in these assays?
KB-V1 cytotox: inconclusive; RGS4 inh: -19%; KB-3-1 cytotox: inactive

Results for COC(=O)C1=C(c2cccc(OCc3ccccc3)c2)C[C@@H]2CC[C@H]1N2C(=O)NCCOc1ccccc1Cl ?
KB-V1 cytotox: inconclusive; RGS4 inh: 20%; SW480 rerep: 22%; KB-3-1 cytotox: inconclusive; PTAP TSG101 blk: -4%; MCF10A rerep: 2.1µM*

How did Nc1c(C(=O)NCc2ccco2)c2nc3ccccc3nc2n1CCN1CCCCC1 do in these assays?
KB-V1 cytotox: inactive; RGS4 inh: -7%; SW480 rerep: -2%; KB-3-1 cytotox: inactive; PTAP TSG101 blk: -14%; MCF10A rerep: -4%

Results for COCCNC(=O)c1c(NC(=O)c2ccc(Br)o2)n(Cc2ccccc2)c2nc3ccccc3nc12 ?
KB-V1 cytotox: 12µM*; RGS4 inh: 0%; SW480 rerep: inconclusive; KB-3-1 cytotox: inactive; PTAP TSG101 blk: inconclusive; MCF10A rerep: 5.8µM*

What do the screens show for `Cc1ccc(NC(=O)N(Cc2ccc3c(c2)OCO3)C2CCN(Cc3ccccc3)CC2)cc1Cl`?
KB-V1 cytotox: inactive; RGS4 inh: -13%; KB-3-1 cytotox: inconclusive

What do the screens show for `COc1cc(C)c(CN2CCN(c3ccccc3)CC2)cc1C`?
KB-V1 cytotox: 13µM*; RGS4 inh: 25%; SW480 rerep: -13%; KB-3-1 cytotox: inactive; PTAP TSG101 blk: -2%; MCF10A rerep: 8%

How did Cc1ccc(-c2csc(NC(CO)c3nc4ccccc4n3CCOCCO)n2)cc1 (configuration not stated) do in these assays?
KB-V1 cytotox: inactive; RGS4 inh: -31%; SW480 rerep: 8%; KB-3-1 cytotox: inactive; PTAP TSG101 blk: -5%; MCF10A rerep: inconclusive

How did CCN(CC)CCN1C(=O)CN=C(c2ccccc2F)c2cc(Cl)ccc21 do in these assays?
SW480 rerep: 3%; MCF10A rerep: 14%

Results for COc1cccc(-n2c(C)nc3ccccc3c2=O)c1 ?
KB-V1 cytotox: inactive; RGS4 inh: 20%; SW480 rerep: -1%; KB-3-1 cytotox: inactive; PTAP TSG101 blk: -3%; MCF10A rerep: -2%

Results for O=C(Nc1ccc(Cl)c(Cl)c1)c1ccco1 ?
KB-V1 cytotox: inactive; RGS4 inh: 3%; SW480 rerep: 1%; KB-3-1 cytotox: inactive; PTAP TSG101 blk: 0%; MCF10A rerep: 2%
